From PubChem BioAssay
Only some compounds are listed: those with a hit (about 19% of all), similar ones and a draw of the others.
TGFb inhibitor: inhibitors of TGF-b signaling. hit rate 1.2% among 410,000. HepG2 CAGA-GFP TGF-b/SMAD3 reporter, GFP fluorescence, 18 h; TGF-beta stimulated, 500 pg/mL final. Potency, µM (top dose mostly 46.1 µM), without a hit: at the highest dose activity, negative = inhibition, hits mostly inhibitors; also: potency is read from the fitted curve at half-maximal effect; % is scaled to controls: 0 for no effect and ±100 for the full control effect; nearly all actives have a fitted effect of over 65% in size
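Inhibition was scored as loss of TGF-beta-induced (500 pg/mL final, 18 hours, 37 degrees C) GFP in HEPG2 cells carrying a CAGA-GFP reporter, in DMEM with 1% FBS. Well GFP was summed per cell; Activity was normalised to unstimulated and stimulated DMSO wells, then concentration-response fitting.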
HepG2 tox: HepG2 cytotoxicity, counter-screen for TGF-b inhibitors | HepG2 CAGA-GFP viability, ATP luminescence, 18 h | Potency, µM (doses to about 46.1 µM), for inactives: at the top dose activity change, negative = cytotoxicity, hits mostly cytotoxic | hit rate 0.76% among 410,000; also: potency is read from the fitted curve at half-maximal effect
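CellTiter-Glo luminescence gave cytotoxicity after 18 hours at 37 degrees C. The cells were HepG2 CAGA-GFP in 1% FBS DMEM, stimulated with 500 pg/mL TGF-beta after compound addition. %Activity was normalised to no-cell wells (complete cell-killing) and DMSO (no toxicity), and curves were fitted and classified.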
TDP1 cell noCPT: qHTS for Inhibitors of human tyrosyl-DNA phosphodiesterase 1 (TDP1): qHTS in cells in absence of CPT | hit rate 15% among 420,000 | Potency, µM (series often up to 46.2 µM), for inactives: top-dose activity change, negative = growth inhibition, most hits filed as inhibitors | DT40 Tdp1-/- hTDP1 cells, no CPT, ATP luminescence, 48 h | AID 686978, 2013; also: potency is read from the fitted curve at half-maximal effect; % is scaled to controls: 0 for no effect and ±100 for the full control effect; nearly all actives have a fitted effect of over 55% in size
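Luminescent ATP content (CellTiter-Glo) served as the growth readout. Knockout chicken DT40 cells expressing human TDP1 were exposed to compounds without camptothecin for a minimum 48 hr at 37 °C.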
S-ASM inh: inhibitors of human secretory acid sphingomyelinase | hit rate 0.006% among 340,000 | placental ASM, HMU-PC fluorogenic substrate, 60 min | Potency, µM (top dose mostly 57.5 µM), for the others: at the top dose activity change, negative = inhibition, most hits filed as inhibitors; also: potency is read from the fitted curve at half-maximal effect
Target sequence (P17405 47-631 limits assumed): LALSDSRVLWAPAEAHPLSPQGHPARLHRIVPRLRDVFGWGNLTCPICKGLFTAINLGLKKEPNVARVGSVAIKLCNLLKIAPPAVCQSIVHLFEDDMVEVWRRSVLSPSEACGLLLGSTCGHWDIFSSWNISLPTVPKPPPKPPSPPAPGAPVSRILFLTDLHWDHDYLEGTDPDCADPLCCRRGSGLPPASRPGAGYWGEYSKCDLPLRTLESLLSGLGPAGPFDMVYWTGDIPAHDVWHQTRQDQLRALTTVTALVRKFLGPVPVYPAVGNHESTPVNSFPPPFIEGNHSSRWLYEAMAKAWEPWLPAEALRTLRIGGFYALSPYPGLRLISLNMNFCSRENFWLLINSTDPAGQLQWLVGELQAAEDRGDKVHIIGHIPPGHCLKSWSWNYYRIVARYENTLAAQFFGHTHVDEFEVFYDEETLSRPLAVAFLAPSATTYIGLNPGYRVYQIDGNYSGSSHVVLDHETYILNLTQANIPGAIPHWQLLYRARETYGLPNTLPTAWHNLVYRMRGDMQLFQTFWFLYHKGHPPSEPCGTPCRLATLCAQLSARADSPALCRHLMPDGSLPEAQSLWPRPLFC
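Fluorogenic HMU-PC substrate (9 uM final) is turned over by placental ASM in 60 min at 37 C after a 10 min compound preincubation. Reaction ended by alkaline stop (pH 10), with fluorescence read at 386/447 nm.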
TDP1 cell CPT: DT40-hTDP1 cell growth loss with CPT. chicken DT40 Tdp1-/-;hTDP1 cells + 20 nM CPT, ATP luminescence, 48 h. Potency, µM (highest dose often 46.2 µM), for inactives: at the highest dose activity change, negative = growth inhibition, most hits filed as inhibitors. hit rate 12% among 420,000. AID 686979; also: potency is read from the fitted curve at half-maximal effect; % is scaled to controls: 0 for no effect and ±100 for the full control effect; nearly all actives have a fitted effect of over 55% in size
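Chicken DT40 Tdp1-/- cells complemented with human TDP1, 400 cells/well, exposed to compounds plus 20 nM camptothecin for at least 48 h at 37 C; viability read as ATP content by CellTiter-Glo luminescence.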
IL-1B inflam inh: inhibitors of inflammasome signaling (IL-1 beta secretion); hit rate 4.7% among 360,000; THP-1 LPS/ATP IL-1B secretion, AlphaLISA, 16 h; active compounds read low; AID 743279; activity change, % at 57.5 µM; in the data active = activity change below about -50%; inconclusive = mostly about -30% to -49%; also: % is scaled to controls: 0 for no effect and ±100 for the full control effect
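Secreted IL-1B measured by AlphaLISA bead assay after 16 h compound exposure of THP-1 cells; compounds (final up to 57.5 uM) added 1 h before LPS (250 ng/mL) and ATP (1.25 mM) stimulation; lower signal means less secretion.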
* = called active by the depositor; i = inactive; ? = inconclusive; . = no result shown; ! = not active in a repeat. Unless noted, calls follow the shape of the dose curve; as a rule, active = well fitted curve in the direction sought with a large enough effect; inconclusive = small, poorly fitted or top-dose-only effect, or another doubt; inactive = no such curve, though single readings can be large; an effect the other way counts as inactive or inconclusive.

SMILES	TGFb inhibitor	HepG2 tox	TDP1 cell noCPT	S-ASM inh	TDP1 cell CPT	IL-1B inflam inh
CN(c1ccccc1)S(=O)(=O)c1ccc(C(=O)N2CCN(c3ccccc3F)CC2)cc1	?	-24.0%	?	-1.5%	-25.0%	-10.8
O=C1c2ccccc2C(=O)c2[nH]c(=O)[nH]c21	1µM*	1.41µM*	1.84µM*	1.1%	2.06µM*	?
Cc1cc(Cl)ccc1-c1cc2nc(NCCCN(C)C)n(C)c(=O)c2s1	?	14.1µM*	13µM*	.	23.1µM*	-10.8
CC1CCC(NC(=O)CN(C)CC(=O)Nc2ccc(F)cc2)CC1 (stereo unspecified)	7.1%	1.8%	-13.7%	2.4%	-18.3%	-6.7
COc1ccc(-c2nc(Cn3c(SCc4ccccc4F)nc4ccncc43)c(C)o2)cc1OC	-1.7%	-42.7%	20.6µM*	.	18.4µM*	.
NS(=O)(=O)c1ccc(NC(=S)Nc2ccc(S(=O)(=O)Nc3nccs3)cc2)cc1	-3.0%	9.2%	-0.2%	.	-6.7%	32.0
Cc1ccc(N(CC(=O)Nc2cccc(Cl)c2)S(=O)(=O)c2cccs2)cc1	-20.1%	-30.5%	?	.	?	.
CCc1c(C)nc(Nc2nc(C)c3ccc(OC)cc3n2)[nH]c1=O	2.8%	12.0%	16.4µM*	-3.8%	?	-76.3*
N#Cc1ccc(-c2ccc(OCC(O)CN3CCCCC3)cc2)cc1 (stereo unspecified)	3.7%	-28.3%	?	-1.7%	23.1µM*	?
COc1ccc(C(=O)C[n+]2cccc3cccc(O)c32)cc1	22.2%	10.5%	-8.9%	.	2.1%	.
CCc1cc2cc(C)cc(C)c2nc1Cl	-2.7%	-0.8%	?	-1.0%	4.8%	14.8
CN(C(=O)c1ccc(S(=O)(=O)N2CCCCC2)cc1)C1CCS(=O)(=O)C1 (stereo unspecified)	0.0%	-2.0%	-2.2%	3.5%	-25.7%	4.9
Cc1oc(-c2ccccc2F)nc1Cn1c(SCc2ccccc2F)nc2ccncc21	?	-35.4%	14.6µM*	.	?	.
COCCn1c(=O)c(C)nc2cnc(N3CCNCC3)nc21	.	.	-2.6%	.	6.2%	.
CCCC1=[N+](CC(C)=O)CCn2c(C)ccc21	7.5%	0.6%	2.31µM*	25.6%	3.26µM*	-0.5
CCOC(=O)c1ccccc1NS(=O)(=O)c1ccc(N2CCCCS2(=O)=O)cc1	-46.0%	3.2%	16.4µM*	.	23.1µM*	.
O=C(/C=C/c1ccccc1)c1ccc2ccccc2c1	?	20µM*	16.4µM*	-4.2%	?	?
O=S(=O)(c1ccc2c(c1)OCCO2)N1CCCN(S(=O)(=O)c2c(F)cccc2F)CC1	-14.9%	-15.6%	.	9.3%	.	.
CC(=O)c1cc2c(cc1N/C(=N/S(=O)(=O)c1ccc(Cl)cc1)c1ccc(F)cc1)OCO2	2.0%	1.6%	-4.3%	.	-3.8%	.
CN(C)CCN(Cc1ccccc1)C(c1ccnc2ccccc12)c1nnnn1-c1ccc2c(c1)OCCO2 (stereo unspecified)	.	.	?	.	?	-4.8
CC(=O)Nc1ccc(S(=O)(=O)NNc2cccc(C)c2)cc1	-4.4%	-12.5%	?	-12.9%	23.1µM*	12.3
COc1ccc2c(C)nc(Nc3nc(C)cc(C)n3)nc2c1	-20.1%	-3.9%	3.26µM*	2.5%	2.91µM*	9.8
C1CCCCCC2(CCCCC1)OCC(CN1CCOCC1)O2 (stereo unspecified)	-17.4%	9.8%	23.1µM*	0.8%	?	6.7
Cc1ccc2cc3cc(C(=O)NCCCN4CCCC4)oc3nc2c1	-25.2%	-16.8%	14.0%	27.2%	1.7%	-50.8*
Nc1nc(-c2ccccc2)c(N=Nc2ccc(Cl)cc2)s1	-4.9%	-0.9%	-11.1%	-14.7%	1.1%	-7.2
SMILES	TGFb inhibitor	HepG2 tox	TDP1 cell noCPT	S-ASM inh	TDP1 cell CPT	IL-1B inflam inh
CC(C)(C)NC(=O)Cn1c(SCC(N)=O)nc2ccccc21	3.4%	-7.0%	?	-0.8%	25.9µM*	-1.2
CCC(CC)C(=O)N1c2ccccc2C(C)(c2ccccc2)CC1(C)C (stereo unspecified)	?	-21.8%	23.1µM*	.	18.4µM*	.
Cc1[nH]ccc(=O)c1OCc1c(Cl)cccc1Cl	?	4.0%	-6.0%	0.6%	-22.0%	22.0
O=C(c1cnc(N2CCN(c3ccccn3)CC2)c2ccccc12)N1CCN(c2cccc(Cl)c2)CC1	-15.8%	0.0%	11.6µM*	-1.9%	13µM*	-60.0*
O=C(Oc1c(CN2CCOCC2)cc(Cl)c2cccnc12)c1ccccc1F	?	-52.5%	4.61µM*	-1.4%	3.66µM*	31.8
CC1CCN(C(=O)COC(=O)c2ccc([N+](=O)[O-])o2)CC1	6.0%	-0.2%	-12.8%	2.1%	-21.1%	?
CCCc1nc(SCC(=O)NNC(=O)c2ccc(OC)cc2)c2ccccc2n1	-25.0%	-31.6%	-10.1%	-4.9%	-15.7%	9.5
CN(c1ccccc1)S(=O)(=O)c1cccc(NC(=O)CN2C(=O)NC3(CCCCC3)C2=O)c1	11.4%	1.1%	-4.2%	-1.3%	-11.0%	-5.8
CCOC(=O)C(Cc1ccc(O)cc1)Nc1nc2ccccc2o1 (stereo unspecified)	-4.5%	-2.2%	-21.4%	0.6%	-1.0%	-54.1*
O=Cc1c(Sc2ccccc2)nc2ccccn2c1=O	13.8%	-4.3%	16.4µM*	-1.9%	?	-113.6*
O=C(Nc1ccc(N2CCN(C(=O)c3ccco3)CC2)cc1)c1cccs1	?	2.9%	-28.5%	-1.5%	?	-52.5*
CCN1C(=O)/C(=C2\SC(=S)N(CCCOC)C2=O)c2ccccc21	12.3%	4.0%	-23.0%	-6.7%	-22.9%	-8.3
CC1CCN(C(=O)COC(=O)c2cccs2)CC1	6.2%	0.8%	-7.9%	8.1%	-2.8%	3.4
CSc1c2c(nc3ncnn13)CCC2	-1.5%	1.5%	-0.4%	8.6%	16.8%	-10.1
